Measurements published in PubChem BioAssay.
Where “and” joins values, the source holds several entries; their conditions need not be identical. Identical values can stand only once. Inconclusive results are not listed. Calls of active or inactive are those of the source.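 Rule for the calls, unless noted: active = compound that reduces growth-factor-driven endothelial tube area in a mixed cell culture, no cutoff stated; inactive = the rest.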

How the values were obtained:
[1] = Wnt pathway potentiators raising nuclear beta-catenin – imaging, WNT3A-conditioned medium, mouse C2C12, NPC library, primary screen (AID 1117326; in the data active = nuclear beta-catenin stimulation mostly above about 4.2%, no sharp cut-off; inactive = mostly below about 10%; note: reference of the scale not given here); conditions: stronger effect = higher value
[2] = stimulators of insulin release from INS-1E, primary screen, cell-based, 5 mM glucose, NPC library (AID 1117329;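 active = compound raises insulin release from rat beta cells at 5 mM glucose, no numeric limit stated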; note: reference of the scale not given here); conditions: rat INS-1E insulin secretion, at 10 µM, stronger effect = higher value
[3] = growth inhibition of GSK3B-pretreated HCT116 cells – cell-based, CellTiter-Glo, 0.2 to 20 µM (AID 1117336;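 active = compounds lowering colon cancer cell viability after pretreatment blocking the GSK3B kinase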); conditions: HCT116 viability after GSK3B inhibitor, at 20 µM, stronger effect = higher value
[4] = inhibition of endothelial tube formation, primary screen, imaging, VEGF stimulated, CD31 staining, tube area, NPC library (AID 1117340); conditions: VEGF-stimulated ADSC/ECFC co-culture, at 10 µM, stronger effect = higher value
[5] = GLP1 release stimulators, primary, NCI-H716, NPC library (AID 1117341;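 active = compound raises GLP1 secretion from the human gut endocrine cells, with no numeric limit stated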; note: reference of the scale not given here); conditions: NCI-H716 cells, at 10 µM, stronger effect = higher value
[6] = HCT116 colon cancer cell growth inhibition, primary screen, CellTiter-Glo luminescence, NPC library (AID 1117342;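 active = compounds that lower survival of HCT116 colon cancer cells in the luminescence readout, no numeric limit stated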); conditions: at 20 µM (top of the series)
[7] = reduced SW480 viability measured with CellTiter-Glo, NPC library, primary (AID 1117343;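 active = compounds that lower viability of the colon cancer cells in the luminescence readout, with no numeric limit stated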); conditions: CellTiter-Glo luminescence; at 20 µM (top of the series) unless noted
[8] = NPC library primary testing for decreased DLD-1 cell viability via CellTiter-Glo (AID 1117346;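 active = compounds that lower survival of DLD-1 colon cancer cells in the luminescence readout, no cutoff given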); conditions: DLD-1 viability, CellTiter-Glo luminescence; at 20 µM (top of the series)
[9] = test system: Aerobactin synthetase IucA (Klebsiella pneumoniae); experiment: inhibition of K. pneumoniae IucA enzyme – biochemical, Tocris library, absorbance (AID 1345561; call rule not given here;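 note: 100% = enzyme without compound and 0% = no enzyme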); conditions: purified IucA enzyme assay, absorbance (OD) read-out; stronger effect = lower value;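 tested at 8 µM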
[10] = viability loss with induced miR-34 in A549 – imaging, A549 dox-inducible miR-34, nuclei and caspase counts, primary screen (AID 1347080;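 active = compounds whose cell count with miR-34 switched on is under 0.7 times the count with it off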); conditions: A549 miR-34 inducible, Hoechst nuclei count, 48 h
[11] = galactose survival enhancers in mitochondrial complex I cybrids – cell-based, galactose medium, ATP luminescence, primary screen (AID 1645843;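 active = z-score of at least 1.8 in each of two replicates, scored against plate mean and spread of sample wells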;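 note: positive z means more ATP and so rescue of galactose-driven cybrid death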); conditions: complex I mutant cybrid cells, 72 h, stronger effect = higher value
[12] = viability loss in pontine glioma line – cell-based, SU-DIPG-XVII, MIPE5.0, CellTiter-Glo, qHTS, dose response (AID 1347060; cut-off not given, nearly all actives have AC50 up to about 26 µM;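 for AC50: cells exposed to compound for 48 hours before viability readout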); conditions: CellTiter-Glo ATP luminescence
[13] = viability loss in pontine glioma line – cell-based, SU-DIPG-XIII, MIPE4.0, CellTiter-Glo, qHTS, dose response (AID 1347061; cut-off not given, nearly all actives have AC50 up to about 37 µM;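 note: cells exposed to compound for 48 hours before readout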); conditions: CellTiter-Glo ATP luminescence
[14] = viability loss in pontine glioma line – cell-based, JHH-DIPG-1, MIPE4.0, CellTiter-Glo, qHTS, dose response (AID 1347062; cut-off not given, nearly all actives have AC50 up to about 27 µM); conditions: JHH-DIPG-1 viability, CellTiter-Glo ATP luminescence
[15] = growth inhibition of DIPG cells – cell-based, MIPE5.0 library, qHTS (AID 1347068; cut-off not given, nearly all actives have IC50 up to about 30 µM;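 for IC50: cells exposed to compound for 48 hours before viability readout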); conditions: SU-DIPG-XXV viability
[16] = target: NAD(+) hydrolase SARM1 (Homo sapiens) (UniProt Q6SZW1); experiment: blocking NAD cleavage by SARM1 SAM-TIR – cell lysate, NAD-Glo luminescence (AID 1508614;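 active = compound whose remaining NAD level is above about 45 nM, limit read from the data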;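 note: higher remaining NAD means stronger inhibition of SARM1 NADase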); conditions: SAM-TIR HEK293T lysate NADase, at 1 µM, stronger effect = higher value
Chain of NAD(+) hydrolase SARM1 (Homo sapiens) (Q6SZW1 whole entry, looked up): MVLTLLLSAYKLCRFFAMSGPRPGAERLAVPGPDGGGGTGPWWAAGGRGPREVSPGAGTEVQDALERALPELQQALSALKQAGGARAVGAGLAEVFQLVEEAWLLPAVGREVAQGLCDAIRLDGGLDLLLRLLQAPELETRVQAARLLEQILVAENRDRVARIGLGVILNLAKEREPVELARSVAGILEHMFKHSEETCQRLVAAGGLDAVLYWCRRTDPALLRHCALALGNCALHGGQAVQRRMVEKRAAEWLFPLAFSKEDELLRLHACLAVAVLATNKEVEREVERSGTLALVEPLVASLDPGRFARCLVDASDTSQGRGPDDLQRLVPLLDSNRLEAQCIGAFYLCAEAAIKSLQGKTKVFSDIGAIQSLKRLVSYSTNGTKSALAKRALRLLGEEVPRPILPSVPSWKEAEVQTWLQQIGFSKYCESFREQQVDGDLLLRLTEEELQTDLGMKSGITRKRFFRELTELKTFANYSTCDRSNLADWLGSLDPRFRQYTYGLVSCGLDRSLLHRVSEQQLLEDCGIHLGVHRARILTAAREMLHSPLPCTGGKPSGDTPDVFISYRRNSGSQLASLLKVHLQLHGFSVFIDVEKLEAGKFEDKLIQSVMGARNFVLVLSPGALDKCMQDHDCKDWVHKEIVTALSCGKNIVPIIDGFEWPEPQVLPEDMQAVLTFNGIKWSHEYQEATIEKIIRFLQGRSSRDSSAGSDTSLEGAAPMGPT

[17] = MELAS cybrid and Rieske KO viability enhancers – cell-based, MELAS cybrids, Rieske KO mouse fibroblasts, CellTiter-Glo, primary screen (AID 1508586;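 active = mean z-score across replicates of 1.96 or higher in either the MELAS or the Rieske mutant cell line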;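 note: z relative to plate mean and SD of compound and empty wells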); conditions: low glucose
[18] = stronger effect = lower value, cell number ratio, induced over uninduced
[19] = measured here: relative caspase fold change +Dox/-Dox
[20] = measured here: total cells with miR-34 induction, stronger effect = lower value
[21] = measured here: total cells without miR-34 induction
[22] = MELAS cybrid survival, CellTiter-Glo 48 h, stronger effect = higher value
[23] = Rieske KO mouse fibroblast survival, CellTiter-Glo 72 h

CC1(COc2ccc(CC3SC(=O)NC3=O)cc2)CCCCC1 (stereo unspecified)
1.5%: nuclear beta-catenin stimulation ([1]; stimulation, at 2 µM)
active: viability decrease [3] 99% | inhibition of viability [6] 101% | viability decrease (inhibition) [7] 146% | viability decrease (inhibition) [8] 105%
5590 and 5930 and 7780: cell count [10, 20]
6130 and 5780 and 8200: cell count [10, 21]
1.87 and 1.11 and 0.669: fold change [10, 19]
inactive: nuclear beta-catenin stimulation ([1]; at 10 µM) 2.4% | insulin secretion stimulation [2] 1.9% | tube area decrease [4] 14% | GLP1 secretion stimulation [5] 6.6% | remaining activity [9] 110% | fold change [10, 18] 0.913 and 1.03 and 0.948 | z-score [11] -0.49

Nc1ccn(C[C@@H](CO)OCP(=O)(O)O)c(=O)n1
0.4%: nuclear beta-catenin stimulation ([1]; stimulation, at 2 µM)
active: viability decrease (inhibition) [7] 109%
inactive: nuclear beta-catenin stimulation ([1]; at 10 µM) 1.2% | insulin secretion stimulation [2] 1.05% | viability decrease [3] 22.7% | tube area decrease [4] -2.6% | GLP1 secretion stimulation [5] 0.9% | inhibition of viability [6] 14.9% | viability decrease (inhibition) [8] 2.8% | outcome [12] | outcome [13] | outcome [14] | outcome [15]

CSCC[C@H](NC(=O)[C@H](Cc1c[nH]c2ccccc12)NC(=O)CCNC(=O)OC(C)(C)C)C(=O)N[C@@H](CC(=O)O)C(=O)N[C@@H](Cc1ccccc1)C(N)=O
inactive: nuclear beta-catenin stimulation ([1]; at 10 µM) 0.1% | insulin secretion stimulation [2] 0.8% | viability decrease [3] -19% | tube area decrease [4] 5.2% | GLP1 secretion stimulation [5] 0.3% | inhibition of viability [6] -11.9% | viability decrease (inhibition) [7] 23.6% | viability decrease (inhibition) [8] -23.3% | outcome [12] | outcome [14] | outcome [15] | remaining NAD [16] 10 nM
1.3%: nuclear beta-catenin stimulation ([1]; stimulation, at 2 µM)
active: AC50 [13] 0.935 µM

Cc1[nH]c(=O)c(C#N)cc1-c1ccc2nccn2c1
inactive: nuclear beta-catenin stimulation ([1]; at 10 µM) -1.8% | insulin secretion stimulation [2] 3% | viability decrease [3] -9.8% | tube area decrease [4] -3.8% | GLP1 secretion stimulation [5] -0.6% | inhibition of viability [6] -1.6% | viability decrease (inhibition) [7] 0.1% | viability decrease (inhibition) [8] -7.8% | outcome [12] | outcome [13] | outcome [14] | outcome [15] | fold change [10, 18] 0.996 | z-score [11] 0.905
9290: cell count [10, 21]
-0.5%: nuclear beta-catenin stimulation ([1]; stimulation, at 2 µM)
0.805: fold change [10, 19]
9250: cell count [10, 20]

CCCCCCCCCCCCCCCC(=O)NCCO
8.9%: nuclear beta-catenin stimulation ([1]; stimulation, at 2 µM)
inactive: nuclear beta-catenin stimulation ([1]; at 10 µM) 2.2% | insulin secretion stimulation [2] 4.7% | viability decrease [3] -7.4% | tube area decrease [4] -5.7% | GLP1 secretion stimulation [5] -1.8% | inhibition of viability [6] 1.3% | viability decrease (inhibition) [7] -42.2% | viability decrease (inhibition) [8] -11.2% | remaining activity [9] 113% | remaining NAD [16] 10 nM | z-score [11] 0.05

Cl/C(=C\n1cncn1)c1ccc(Cl)cc1Cl
8590: cell count [10, 20]
0.653: fold change [10, 19]
9640: cell count [10, 21]
4%: nuclear beta-catenin stimulation ([1]; stimulation, at 2 µM)
inactive: nuclear beta-catenin stimulation ([1]; at 10 µM) 3.9% | insulin secretion stimulation [2] 2.4% | viability decrease [3] 3% | tube area decrease [4] -2.8% | GLP1 secretion stimulation [5] -1.4% | inhibition of viability [6] 30.3% | viability decrease (inhibition) [7] 13.4% | viability decrease (inhibition) [8] 24.2% | remaining activity [9] 121% | fold change [10, 18] 0.89 | z-score [11] -0.15

O=C(O)C(=O)Nc1cccc(-c2nn[nH]n2)c1
inactive: nuclear beta-catenin stimulation ([1]; at 10 µM) 1.3% | insulin secretion stimulation [2] 4% | viability decrease [3] 19.5% | tube area decrease [4] 0.4% | GLP1 secretion stimulation [5] -3.2% | inhibition of viability [6] -2.9% | viability decrease (inhibition) [7] 32.2% | viability decrease (inhibition) [8] 9.1% | outcome [12] | outcome [13] | outcome [14] | outcome [15]
1.9%: nuclear beta-catenin stimulation ([1]; stimulation, at 2 µM)

CC(C)OC(=O)C(C(=O)OC(C)C)=C1SC=CS1
0.382: z-score [17, 23]
0.1%: nuclear beta-catenin stimulation ([1]; stimulation, at 2 µM)
0.974: fold change [10, 19]
8520: cell count [10, 21]
7660: cell count [10, 20]
inactive: nuclear beta-catenin stimulation ([1]; at 10 µM) 1.3% | insulin secretion stimulation [2] 0.3% | viability decrease [3] 3.95% | tube area decrease [4] 4.8% | GLP1 secretion stimulation [5] 3.5% | inhibition of viability [6] -0.1% | viability decrease (inhibition) [7] 6.3% | viability decrease (inhibition) [8] 8.2% | outcome [12] | outcome [13] | outcome [14] | outcome [15] | fold change [10, 18] 0.9 | z-score [17, 22] -0.382

C[C@H]1C[C@H]2[C@@H]3CCC4=CC(=O)C=C[C@]4(C)[C@H]3C(=O)C[C@]2(C)[C@@]1(O)C(=O)CO
1.2%: nuclear beta-catenin stimulation ([1]; stimulation, at 2 µM)
inactive: nuclear beta-catenin stimulation ([1]; at 10 µM) 0.1% | insulin secretion stimulation [2] 1.5% | viability decrease [3] 19% | tube area decrease [4] -11% | GLP1 secretion stimulation [5] 0.7% | inhibition of viability [6] -1.9% | viability decrease (inhibition) [7] 0.2% | viability decrease (inhibition) [8] 5.4% | outcome [12] | outcome [13] | outcome [14] | outcome [15]

C[C@@H](NCCCc1cccc(C(F)(F)F)c1)c1cccc2ccccc12
6150: cell count [10, 21]
5970: cell count [10, 20]
0.442: z-score [17, 23]
0.761: fold change [10, 19]
-0.4%: nuclear beta-catenin stimulation ([1]; stimulation, at 2 µM)
inactive: nuclear beta-catenin stimulation ([1]; at 10 µM) 35.9% | insulin secretion stimulation [2] 0.2% | outcome [13] | outcome [14] | fold change [10, 18] 0.971 | z-score [17, 22] -0.442
active: viability decrease [3] 101% | tube area decrease [4] 99.6% | GLP1 secretion stimulation [5] 20.5% | inhibition of viability [6] 102% | viability decrease (inhibition) [7] 123% | viability decrease (inhibition) [8] 104% | AC50 [12] 16.6 µM | IC50 [15] 20.9 µM
